Results reported in PubChem BioAssay (EPA / NIEHS).
Where “and” joins values, the source holds several entries; their conditions need not be identical. Equal values may be shown once. Calls of active or inactive are those of the source. Rule for the calls: active = hit-call score of the fitted dose curve at least 0.9, where 1 is the maximum; inactive = score below 0.9.

Legend:
[1] = target: Nuclear respiratory factor 1 (Homo sapiens) (UniProt Q16656); assay: ATG_NRF1_CIS: Attagene CIS-FACTORIAL HepG2 Assay for human Nuclear Respiratory Factor 1 (NRF1) Orphan Gene (AID 2282987); conditions: HepG2 NRF1 cis-element reporter, Attagene multiplex; actives raise or lower the signal
Procedure, shortened: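 Measured: fluorescent reporter-specific RT-PCR products from transfected HepG2 cells, separated by capillary electrophoresis. Exposure lasted 24 h. Analysis used bidirectional curve fitting with DMSO as negative control.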

[2] = target: Myc proto-oncogene protein (Homo sapiens) (UniProt P01106); assay: ATG_Myc_CIS: Attagene CIS-FACTORIAL HepG2 Assay for human Myelocytomatosis (Myc) Proto-Oncogene Transcription Factor (AID 2282990); conditions: HepG2, Attagene cis-reporter transcription factor activity; actives raise or lower the signal
Procedure, shortened: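 Fluorescence intensity of reporter-specific cDNA fragments, separated by capillary electrophoresis, gives the signal. Transfected HepG2 cells carrying cis-promoter reporter constructs are incubated with compound for 24 h; DMSO serves as baseline.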

[3] = ATG_NF_kB_CIS: Attagene CIS-FACTORIAL HepG2 Assay for human Nuclear Factor Kappa B (NF-kB) (AID 2282991); conditions: HepG2 Attagene cis-factorial NF-kB reporter mRNA; actives raise or lower the signal
Procedure, shortened: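 Fluorescence of labelled RT-PCR products separated by capillary electrophoresis gives reporter mRNA levels from transfected HepG2 cells exposed 24 h; values are fitted in both directions relative to DMSO.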

[4] = ATG_NRF2_ARE_CIS: Attagene CIS-FACTORIAL HepG2 Assay for human Nuclear Factor Erythroid 2 Related Factor 2 (NFR2) response to Antioxidant Response Elements (ARE) (AID 2282992); conditions: HepG2 Attagene ARE/NRF2 reporter, transcription factor activity; actives raise or lower the signal
Procedure, shortened: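 Fluorescence intensity of reporter-specific cDNA fragments, separated by capillary electrophoresis, reflects mRNA induction in transfected HepG2 cells at 24 h. Activity is fitted bidirectionally, DMSO serving as baseline.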

[5] = target: Cellular tumor antigen p53 (Homo sapiens) (UniProt P04637); assay: ATG_p53_CIS: Attagene CIS-FACTORIAL HepG2 Assay for human p53 Transcription Factor (AID 2282994); conditions: HepG2 p53 cis-element reporter, Attagene mRNA; actives raise or lower the signal
Procedure, shortened: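 Transiently transfected HepG2 (multiple cis reporter transcription units); exposure 24 h; reporter RNA via RT-PCR, 6-FAM extension, 2 h HpaI digest at 37 C, CE detection; DMSO baseline.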

[6] = BSK_3C_TissueFactor: BioMAP Diversity Plus: 3C Assay for Tissue Factor Biomarker Activity (AID 2282997); conditions: BioMAP 3C HUVEC, tissue factor biomarker readout; actives raise or lower the signal
Procedure, shortened: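 In this endothelial system, HUVEC are treated for 24 h and Tissue Factor is assessed by ELISA, normalised to DMSO.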

[7] = BSK_3C_uPAR: BioMAP Diversity Plus: 3C Assay for Urokinase-type plasminogen activator receptor (uPAR) Biomarker Activity (AID 2282998); conditions: BioMAP 3C HUVEC, uPAR biomarker ELISA; actives raise or lower the signal
Procedure, shortened: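 A multiplexed primary-cell system built on human umbilical vein endothelium was used, with chemical present for 24 h before reading. Cell-surface uPAR was detected by ELISA; signal change in either direction counted against DMSO.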

[8] = BSK_3C_VCAM1: BioMAP Diversity Plus: 3C Assay for Vascular cell adhesion molecule 1 (VCAM1) Biomarker Activity (AID 2282999); conditions: BioMAP 3C HUVEC, VCAM1 ELISA, cytokine-stimulated; actives raise or lower the signal
Procedure, shortened: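 HUVEC primary cells, 24 h compound exposure; VCAM-1 by ELISA; gain/loss of signal fitted bidirectionally vs DMSO baseline.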

[9] = ATG_Oct_MLP_CIS: Attagene CIS-FACTORIAL HepG2 Assay for human Octamer-Binding Transcription Factor (Oct) (AID 2282993); conditions: HepG2 Attagene cis-factorial Oct reporter, mRNA; actives raise or lower the signal
Procedure, shortened: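 HepG2, transient MRTU transfection, cis promoter elements; 24 h dosing; RT-PCR/CE fluorescence read-out of reporter mRNA; fit both directions vs DMSO.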

Sequence of Nuclear respiratory factor 1 (Homo sapiens) (Q16656 whole entry, looked up): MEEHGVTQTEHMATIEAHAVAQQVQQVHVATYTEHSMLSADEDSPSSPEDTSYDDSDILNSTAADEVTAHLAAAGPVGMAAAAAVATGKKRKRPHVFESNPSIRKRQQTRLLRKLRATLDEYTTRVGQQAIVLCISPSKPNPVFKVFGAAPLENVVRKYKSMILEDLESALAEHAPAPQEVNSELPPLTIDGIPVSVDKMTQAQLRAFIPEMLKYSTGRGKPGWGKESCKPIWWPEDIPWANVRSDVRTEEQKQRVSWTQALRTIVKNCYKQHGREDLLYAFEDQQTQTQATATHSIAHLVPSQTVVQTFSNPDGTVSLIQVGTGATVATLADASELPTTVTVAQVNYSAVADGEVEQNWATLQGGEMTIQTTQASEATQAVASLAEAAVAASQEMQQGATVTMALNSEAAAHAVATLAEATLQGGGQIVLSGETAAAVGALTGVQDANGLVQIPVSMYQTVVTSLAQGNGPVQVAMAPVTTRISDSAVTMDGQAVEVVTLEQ
Sequence of Cellular tumor antigen p53 (Homo sapiens) (P04637 whole entry, looked up): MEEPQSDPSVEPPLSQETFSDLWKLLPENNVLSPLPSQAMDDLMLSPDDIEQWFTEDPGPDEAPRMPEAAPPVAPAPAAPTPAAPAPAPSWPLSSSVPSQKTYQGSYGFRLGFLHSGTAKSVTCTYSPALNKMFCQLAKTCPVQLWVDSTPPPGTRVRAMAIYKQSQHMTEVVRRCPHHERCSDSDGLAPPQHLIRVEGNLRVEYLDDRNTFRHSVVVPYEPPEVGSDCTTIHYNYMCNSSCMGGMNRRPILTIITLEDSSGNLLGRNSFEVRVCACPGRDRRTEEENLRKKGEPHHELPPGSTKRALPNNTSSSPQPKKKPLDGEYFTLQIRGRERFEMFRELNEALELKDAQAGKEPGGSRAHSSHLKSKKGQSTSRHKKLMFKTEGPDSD
Sequence of Myc proto-oncogene protein (Homo sapiens) (P01106 whole entry, looked up, the tested form may be a part): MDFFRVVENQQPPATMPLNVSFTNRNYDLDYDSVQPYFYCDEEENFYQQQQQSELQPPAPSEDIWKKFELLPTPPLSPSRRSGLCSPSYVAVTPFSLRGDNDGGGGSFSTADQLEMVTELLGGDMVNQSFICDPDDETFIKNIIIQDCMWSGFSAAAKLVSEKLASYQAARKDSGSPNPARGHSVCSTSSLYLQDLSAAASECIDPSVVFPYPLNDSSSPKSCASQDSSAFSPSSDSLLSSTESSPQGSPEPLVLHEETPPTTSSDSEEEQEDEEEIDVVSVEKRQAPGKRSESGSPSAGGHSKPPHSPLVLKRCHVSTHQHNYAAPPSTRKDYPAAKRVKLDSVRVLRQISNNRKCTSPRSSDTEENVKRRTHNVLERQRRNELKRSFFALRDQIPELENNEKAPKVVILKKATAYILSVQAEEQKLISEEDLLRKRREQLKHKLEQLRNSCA

Structure (SMILES) | outcome [1] | outcome [2] | outcome [3] | AC50 [4] | outcome [5] | outcome [6] | outcome [7] | outcome [8] | outcome [4] | outcome [9] | AC50 [1] | AC50 [7] | AC50 [2] | AC50 [6] | AC50 [8]
O=S(=O)(O)C(F)(F)C(F)(F)C(F)(F)C(F)(F)C(F)(F)C(F)(F)C(F)(F)F | inactive | inactive | inactive | 42.6 µM (active) and 30.3 µM (active) | inactive | inactive | inactive | inactive | – | – | – | – | – | – | –
OCC(F)(F)C(F)(F)C(F)(F)F | inactive | inactive | inactive | – | inactive | inactive | inactive | inactive | inactive | inactive | – | – | – | – | –
FC(F)(F)C(F)(F)C(F)(F)C(F)(F)C(F)(F)C(F)(F)CC1CO1 (stereo unspecified) | inactive | inactive | inactive | – | inactive | inactive | inactive | inactive | inactive | inactive | – | – | – | – | –
O[Si](c1ccccc1)(c1ccccc1)c1ccccc1 | – | inactive | inactive | 31.1 µM (active) | inactive | inactive | – | inactive | – | inactive | 100 µM (active) | 32.9 µM (active) | – | – | –
CCCCCCCCCCCCCCCC[N+](C)(C)Cc1ccccc1 | inactive | – | inactive | – | inactive | – | – | – | inactive | inactive | – | 20 µM (active) | 25.1 µM (active) | 20 µM (active) | 8.49 µM (active)
FC(F)(F)C(F)(F)C(F)(F)CI | inactive | inactive | inactive | – | inactive | inactive | inactive | inactive | inactive | – | – | – | – | – | –
Cc1ccc(S(=O)(=O)NCl)cc1 | inactive | inactive | – | – | inactive | – | – | – | inactive | inactive | – | – | – | – | –
NC(=O)C(F)(F)C(F)(F)C(F)(F)C(F)(F)F | inactive | inactive | inactive | – | inactive | inactive | inactive | inactive | inactive | inactive | – | – | – | – | –
